Compound in the assay: Nc1ncnc2c1ncn2[C@@H]1O[C@H](COP(=O)(O)OP(=O)(O)NP(=O)(O)O)[C@@H](O)[C@H]1O [adenylyl imidodiphosphate]
Nature of the assay: NP40-soluble protein abundance relative to vehicle (solubility fold change) (ratio); higher = more soluble protein in presence of AMP-PNP. Put shortly: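 Across three independent experiments, values are fold changes against the detergent-processed vehicle for each replicate, based on vsn-normalised intensities. The samples were Jurkat crude lysate treated with eight concentrations (0.1 to 10 mM) for 10 min at room temperature and then 3 min at 37 °C. Lysate was solubilised with 0.8% NP40 and benzonase, ultracentrifuged, and the supernatant analysed by TMT-labelled LC-MS/MS.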

± gives the standard deviation of the averaged measurements. About 6,200 targets were measured; listed, in parts, are those with the largest changes and a random draw of the rest.

Chain of UniProt Q9HCJ0 (Q9HCJ0 whole entry): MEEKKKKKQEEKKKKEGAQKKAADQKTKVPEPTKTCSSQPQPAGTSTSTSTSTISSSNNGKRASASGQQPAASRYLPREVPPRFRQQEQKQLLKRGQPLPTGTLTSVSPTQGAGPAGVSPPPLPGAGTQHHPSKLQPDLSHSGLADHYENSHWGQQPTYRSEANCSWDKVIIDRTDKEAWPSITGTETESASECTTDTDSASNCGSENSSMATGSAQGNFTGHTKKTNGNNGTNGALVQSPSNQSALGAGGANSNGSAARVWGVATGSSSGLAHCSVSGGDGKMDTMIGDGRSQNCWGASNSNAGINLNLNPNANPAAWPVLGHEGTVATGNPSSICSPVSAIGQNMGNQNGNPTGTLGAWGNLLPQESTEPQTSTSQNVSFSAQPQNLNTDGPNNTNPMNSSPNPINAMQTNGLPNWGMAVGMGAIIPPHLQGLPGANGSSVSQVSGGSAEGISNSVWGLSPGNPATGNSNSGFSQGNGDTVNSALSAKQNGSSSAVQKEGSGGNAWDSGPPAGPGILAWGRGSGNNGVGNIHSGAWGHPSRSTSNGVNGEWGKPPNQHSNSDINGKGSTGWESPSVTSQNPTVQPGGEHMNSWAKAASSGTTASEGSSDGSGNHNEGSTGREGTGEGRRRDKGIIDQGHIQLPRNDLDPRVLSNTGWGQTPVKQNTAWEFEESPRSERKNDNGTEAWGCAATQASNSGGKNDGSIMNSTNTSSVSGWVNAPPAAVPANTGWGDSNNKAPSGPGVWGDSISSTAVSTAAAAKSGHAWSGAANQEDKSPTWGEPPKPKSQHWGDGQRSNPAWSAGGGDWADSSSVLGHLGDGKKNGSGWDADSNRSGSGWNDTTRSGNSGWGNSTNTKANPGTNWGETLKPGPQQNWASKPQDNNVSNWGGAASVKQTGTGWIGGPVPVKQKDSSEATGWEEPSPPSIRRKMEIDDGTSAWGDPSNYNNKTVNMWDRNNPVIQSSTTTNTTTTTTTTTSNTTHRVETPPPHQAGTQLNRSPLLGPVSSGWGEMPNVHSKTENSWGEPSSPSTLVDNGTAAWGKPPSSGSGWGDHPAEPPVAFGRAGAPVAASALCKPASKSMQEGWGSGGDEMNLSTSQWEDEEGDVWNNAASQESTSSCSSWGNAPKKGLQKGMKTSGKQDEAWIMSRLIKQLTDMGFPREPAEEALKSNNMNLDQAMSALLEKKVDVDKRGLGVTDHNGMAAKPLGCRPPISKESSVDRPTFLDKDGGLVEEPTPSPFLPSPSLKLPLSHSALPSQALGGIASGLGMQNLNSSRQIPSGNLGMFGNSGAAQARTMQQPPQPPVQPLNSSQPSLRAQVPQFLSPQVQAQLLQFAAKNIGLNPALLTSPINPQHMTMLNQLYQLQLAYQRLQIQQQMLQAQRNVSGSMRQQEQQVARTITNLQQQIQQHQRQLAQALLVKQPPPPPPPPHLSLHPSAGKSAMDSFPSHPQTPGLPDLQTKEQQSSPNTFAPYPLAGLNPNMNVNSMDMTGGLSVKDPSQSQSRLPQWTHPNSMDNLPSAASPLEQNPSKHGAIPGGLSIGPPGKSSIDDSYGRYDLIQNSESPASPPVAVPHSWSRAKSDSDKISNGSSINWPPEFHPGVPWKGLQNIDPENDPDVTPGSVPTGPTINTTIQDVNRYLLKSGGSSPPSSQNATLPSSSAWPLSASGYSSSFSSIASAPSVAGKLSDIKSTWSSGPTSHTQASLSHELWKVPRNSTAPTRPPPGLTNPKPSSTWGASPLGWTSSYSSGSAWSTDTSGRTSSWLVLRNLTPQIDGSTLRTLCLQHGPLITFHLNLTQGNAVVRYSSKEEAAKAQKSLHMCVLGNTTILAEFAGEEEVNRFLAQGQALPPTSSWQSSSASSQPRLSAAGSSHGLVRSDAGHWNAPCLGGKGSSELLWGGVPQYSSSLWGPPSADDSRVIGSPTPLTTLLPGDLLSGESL
Chain of UniProt Q96K49 (Q96K49 whole entry): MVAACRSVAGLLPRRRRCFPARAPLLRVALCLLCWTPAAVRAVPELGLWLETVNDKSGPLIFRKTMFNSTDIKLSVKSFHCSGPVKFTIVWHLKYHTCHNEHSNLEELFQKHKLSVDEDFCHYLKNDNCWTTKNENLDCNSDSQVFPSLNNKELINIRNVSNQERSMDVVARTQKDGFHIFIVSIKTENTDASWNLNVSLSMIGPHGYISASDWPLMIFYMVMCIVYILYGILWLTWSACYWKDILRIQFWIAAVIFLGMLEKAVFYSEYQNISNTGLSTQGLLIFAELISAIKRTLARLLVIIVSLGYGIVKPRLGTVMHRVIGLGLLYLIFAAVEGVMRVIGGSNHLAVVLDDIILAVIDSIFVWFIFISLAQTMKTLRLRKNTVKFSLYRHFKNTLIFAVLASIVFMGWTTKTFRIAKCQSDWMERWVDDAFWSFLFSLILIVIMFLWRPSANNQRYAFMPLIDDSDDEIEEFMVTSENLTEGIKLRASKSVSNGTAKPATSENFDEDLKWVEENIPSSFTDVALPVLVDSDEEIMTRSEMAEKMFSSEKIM
Chain of UniProt Q96JP5 (Q96JP5 whole entry, one chain of several): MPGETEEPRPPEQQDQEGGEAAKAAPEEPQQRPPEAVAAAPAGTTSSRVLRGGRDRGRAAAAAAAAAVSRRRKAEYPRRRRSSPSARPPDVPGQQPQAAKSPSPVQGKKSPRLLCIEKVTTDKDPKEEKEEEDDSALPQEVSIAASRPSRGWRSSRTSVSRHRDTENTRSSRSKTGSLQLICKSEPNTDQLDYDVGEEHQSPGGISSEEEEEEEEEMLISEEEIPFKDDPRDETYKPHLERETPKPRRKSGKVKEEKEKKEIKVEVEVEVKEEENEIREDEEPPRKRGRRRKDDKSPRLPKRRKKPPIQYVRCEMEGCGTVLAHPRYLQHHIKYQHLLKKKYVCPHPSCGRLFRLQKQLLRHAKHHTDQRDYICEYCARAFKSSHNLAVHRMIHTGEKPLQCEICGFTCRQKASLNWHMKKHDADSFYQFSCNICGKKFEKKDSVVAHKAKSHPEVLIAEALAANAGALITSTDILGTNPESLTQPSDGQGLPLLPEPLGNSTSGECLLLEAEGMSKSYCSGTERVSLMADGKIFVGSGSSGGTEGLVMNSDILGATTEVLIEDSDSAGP
Chain of UniProt Q99615 (Q99615 whole entry): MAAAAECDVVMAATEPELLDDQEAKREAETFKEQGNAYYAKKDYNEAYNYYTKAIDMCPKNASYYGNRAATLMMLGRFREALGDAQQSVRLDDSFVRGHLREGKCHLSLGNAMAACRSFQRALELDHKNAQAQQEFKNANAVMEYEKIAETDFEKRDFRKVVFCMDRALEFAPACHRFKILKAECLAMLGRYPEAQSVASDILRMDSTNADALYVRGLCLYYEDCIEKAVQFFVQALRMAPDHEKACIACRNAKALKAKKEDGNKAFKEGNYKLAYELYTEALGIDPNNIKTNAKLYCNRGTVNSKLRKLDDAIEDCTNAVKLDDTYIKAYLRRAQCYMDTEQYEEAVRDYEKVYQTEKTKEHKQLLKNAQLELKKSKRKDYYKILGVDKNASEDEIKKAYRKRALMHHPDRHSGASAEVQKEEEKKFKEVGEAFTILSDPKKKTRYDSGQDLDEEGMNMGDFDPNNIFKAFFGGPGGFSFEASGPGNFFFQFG
Chain of UniProt Q9NUY8 (Q9NUY8 whole entry): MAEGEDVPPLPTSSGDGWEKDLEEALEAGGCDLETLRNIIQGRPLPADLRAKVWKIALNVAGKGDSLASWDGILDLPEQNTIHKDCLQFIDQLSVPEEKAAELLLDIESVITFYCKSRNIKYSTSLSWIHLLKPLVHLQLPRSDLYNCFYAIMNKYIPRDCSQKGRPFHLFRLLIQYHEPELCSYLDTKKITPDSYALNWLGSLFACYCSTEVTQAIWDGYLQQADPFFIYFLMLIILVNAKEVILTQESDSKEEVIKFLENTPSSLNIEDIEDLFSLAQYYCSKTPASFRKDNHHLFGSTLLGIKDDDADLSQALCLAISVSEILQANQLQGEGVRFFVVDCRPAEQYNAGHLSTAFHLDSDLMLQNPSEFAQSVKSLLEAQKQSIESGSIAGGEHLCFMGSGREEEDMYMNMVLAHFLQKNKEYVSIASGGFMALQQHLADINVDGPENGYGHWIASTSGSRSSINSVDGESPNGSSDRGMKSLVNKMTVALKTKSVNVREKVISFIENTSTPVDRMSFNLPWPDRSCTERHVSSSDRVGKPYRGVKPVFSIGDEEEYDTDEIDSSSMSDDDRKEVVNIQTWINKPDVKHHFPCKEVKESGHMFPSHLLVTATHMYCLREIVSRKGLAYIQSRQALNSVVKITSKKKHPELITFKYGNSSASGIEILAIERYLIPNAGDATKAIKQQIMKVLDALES
Chain of UniProt Q9BZE2 (Q9BZE2 whole entry): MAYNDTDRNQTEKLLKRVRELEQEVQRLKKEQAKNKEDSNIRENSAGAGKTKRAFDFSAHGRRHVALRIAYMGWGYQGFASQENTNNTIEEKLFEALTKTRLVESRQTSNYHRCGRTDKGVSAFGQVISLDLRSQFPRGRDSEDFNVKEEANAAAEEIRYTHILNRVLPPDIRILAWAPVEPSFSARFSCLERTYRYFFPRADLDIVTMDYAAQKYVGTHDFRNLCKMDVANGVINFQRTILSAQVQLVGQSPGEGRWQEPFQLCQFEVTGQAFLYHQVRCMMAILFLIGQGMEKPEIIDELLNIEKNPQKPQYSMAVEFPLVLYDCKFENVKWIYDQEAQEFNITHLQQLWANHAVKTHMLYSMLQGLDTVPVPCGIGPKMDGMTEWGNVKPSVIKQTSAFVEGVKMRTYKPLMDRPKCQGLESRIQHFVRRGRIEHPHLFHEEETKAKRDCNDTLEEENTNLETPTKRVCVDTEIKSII
Chain of UniProt Q9Y5Y5 (Q9Y5Y5 whole entry): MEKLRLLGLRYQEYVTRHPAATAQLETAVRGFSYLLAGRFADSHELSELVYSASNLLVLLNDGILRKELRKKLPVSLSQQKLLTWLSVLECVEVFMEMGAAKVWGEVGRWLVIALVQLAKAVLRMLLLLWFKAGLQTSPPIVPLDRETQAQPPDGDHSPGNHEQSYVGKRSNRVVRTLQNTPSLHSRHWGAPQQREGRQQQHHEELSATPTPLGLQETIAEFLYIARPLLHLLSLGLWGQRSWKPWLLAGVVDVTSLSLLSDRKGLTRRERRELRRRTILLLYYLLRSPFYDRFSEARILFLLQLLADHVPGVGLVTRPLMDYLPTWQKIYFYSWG

In the case of NARS2 (UniProt Q96I59), the NP40-soluble protein abundance by setting is: (concentration: 1mM) 0.955 ± 0.032; (concentration: 2mM) 0.904 ± 0.033; (concentration: 4mM) 0.927 ± 0.036; (concentration: 6mM) 1 ± 0.048; (concentration: 8mM) 1 ± 0.011; (concentration: 10mM) 0.963 ± 0.066.

Take DNAJC7 (UniProt Q99615): the NP40-soluble protein abundance reads like this: (concentration: 1mM) 1.02 ± 0.012; (concentration: 2mM) 1.05 ± 0.052; (concentration: 4mM) 1.01 ± 0.015; (concentration: 6mM) 1.03 ± 0.016; (concentration: 8mM) 1.02 ± 0.013; (concentration: 10mM) 1.04 ± 0.024.

In the case of ACAT2 (UniProt Q9BWD1), the NP40-soluble protein abundance (concentration: 1mM) turned out to be 0.987 ± 0.021; the NP40-soluble protein abundance (concentration: 2mM) was determined as 0.996 ± 0.038; the NP40-soluble protein abundance (concentration: 4mM) turned out to be 0.931 ± 0.021; the NP40-soluble protein abundance (concentration: 6mM) came to 0.967 ± 0.017; the NP40-soluble protein abundance (concentration: 8mM) was determined as 0.951 ± 0.021; the NP40-soluble protein abundance (concentration: 10mM) was 0.92 ± 0.02.

As for “UniProt Q96RL7|Q96RL7-2|Q96RL7-3|Q96RL7-4”, the NP40-soluble protein abundance (concentration: 1mM) was determined as 0.982 ± 0.039; the NP40-soluble protein abundance (concentration: 2mM) amounted to 0.918 ± 0.098; the NP40-soluble protein abundance (concentration: 4mM) amounted to 0.969 ± 0.012; the NP40-soluble protein abundance (concentration: 6mM) came out at 0.916 ± 0.024; the NP40-soluble protein abundance (concentration: 8mM) was determined as 0.949 ± 0.022; the NP40-soluble protein abundance (concentration: 10mM) stood at 0.8993 ± 0.0069.

Turning to ZNF512B (UniProt Q96KM6), the NP40-soluble protein abundance (concentration: 1mM) was determined as 1.01 ± 0.017; the NP40-soluble protein abundance (concentration: 2mM) was 1.09 ± 0.06; the NP40-soluble protein abundance (concentration: 4mM) was found to be 1.1 ± 0.061; the NP40-soluble protein abundance (concentration: 6mM) came to 1.13 ± 0.044; the NP40-soluble protein abundance (concentration: 8mM) came to 1.16 ± 0.05; the NP40-soluble protein abundance (concentration: 10mM) worked out at 1.17 ± 0.064.

In the case of NCOA5 (UniProt Q9HCD5), the NP40-soluble protein abundance by setting is: (concentration: 1mM) 1.09 ± 0.062; (concentration: 2mM) 1.18 ± 0.039; (concentration: 4mM) 1.37 ± 0.081; (concentration: 6mM) 1.73 ± 0.1; (concentration: 8mM) 1.89 ± 0.14; (concentration: 10mM) 2.17 ± 0.35.

For PUS3 (UniProt Q9BZE2), the NP40-soluble protein abundance (concentration: 1mM) turned out to be 1.01 ± 0.013; the NP40-soluble protein abundance (concentration: 2mM) was found to be 0.997 ± 0.0053; the NP40-soluble protein abundance (concentration: 4mM) was 1 ± 0.026; the NP40-soluble protein abundance (concentration: 6mM) is 1.03 ± 0.054; the NP40-soluble protein abundance (concentration: 8mM) was determined as 0.978 ± 0.032; the NP40-soluble protein abundance (concentration: 10mM) is 0.974 ± 0.019.

For the target UniProt Q9Y5Y5|Q9Y5Y5-2, the NP40-soluble protein abundance turned out to be 0.967 ± 0.051 (concentration: 1mM); 0.97 ± 0.05 (concentration: 2mM); 0.9611 ± 0.0026 (concentration: 4mM); 1.04 ± 0.024 (concentration: 6mM); 1.03 ± 0.032 (concentration: 8mM); 1.02 ± 0.052 (concentration: 10mM).

As for UniProt Q96JP5|A0A0A6YYC7|Q96JP5-2, the NP40-soluble protein abundance is, setting by setting: (concentration: 1mM) 1.01 ± 0.017; (concentration: 2mM) 1.05 ± 0.03; (concentration: 4mM) 1.01 ± 0.021; (concentration: 6mM) 1.04 ± 0.068; (concentration: 8mM) 0.987 ± 0.057; (concentration: 10mM) 1.01 ± 0.046.

Regarding UniProt Q9NUY8|Q9NUY8-2, the NP40-soluble protein abundance reads like this: (concentration: 1mM) 0.961 ± 0.0094; (concentration: 2mM) 0.999 ± 0.026; (concentration: 4mM) 0.986 ± 0.014; (concentration: 6mM) 1 ± 0.035; (concentration: 8mM) 0.991 ± 0.027; (concentration: 10mM) 1.01 ± 0.031.

Consider UniProt Q96K49|Q96K49-2, for which the NP40-soluble protein abundance (concentration: 1mM) came to 0.99 ± 0.013; the NP40-soluble protein abundance (concentration: 2mM) stood at 1.01 ± 0.027; the NP40-soluble protein abundance (concentration: 4mM) worked out at 0.984 ± 0.026; the NP40-soluble protein abundance (concentration: 6mM) was 0.9718 ± 0.005; the NP40-soluble protein abundance (concentration: 8mM) turned out to be 0.9653 ± 0.0019; the NP40-soluble protein abundance (concentration: 10mM) was determined as 0.9716 ± 0.0066.

For the target UniProt Q9UBK8|Q9UBK8-2, the NP40-soluble protein abundance is, setting by setting: (concentration: 1mM) 0.928 ± 0.02; (concentration: 2mM) 0.881 ± 0.038; (concentration: 4mM) 0.916 ± 0.041; (concentration: 6mM) 0.971 ± 0.031; (concentration: 8mM) 0.94 ± 0.051; (concentration: 10mM) 0.964 ± 0.049.

With UniProt Q9HCJ0|Q9HCJ0-2, the NP40-soluble protein abundance runs as follows: (concentration: 1mM) 1.043 ± 0.0013; (concentration: 2mM) 1.033 ± 0.0035; (concentration: 4mM) 1.01 ± 0.013; (concentration: 6mM) 1.01 ± 0.022; (concentration: 8mM) 1 ± 0.016; (concentration: 10mM) 1.02 ± 0.02.

On to UTP18 (UniProt Q9Y5J1), for which the NP40-soluble protein abundance came to 1.05 ± 0.029 (concentration: 1mM); 1.07 ± 0.048 (concentration: 2mM); 1.1 ± 0.044 (concentration: 4mM); 1.23 ± 0.028 (concentration: 6mM); 1.28 ± 0.062 (concentration: 8mM); 1.36 ± 0.05 (concentration: 10mM).

(Values after the supplement of paper PMC6411743.)
